Shown are actives, neighbours in structure and some others; about 1.9% of the full set was active somewhere.
Pin1 inhibitor – blocks the human prolyl isomerase Pin1; AID 504891; Q13526; Potency, µM (series often up to 115 µM), most hits filed as inhibitors; 0.009% of 390,000 active; Pin1 FP peptide displacement, HiFluor488, 10 min; active means well fitted inhibition curve with a large enough effect in the polarisation, with a control signal flat, not every such curve was filed as active; inconclusive means small, poorly fitted or top-dose-only effect, or effect the other way, or a change in a side signal; inactive means no such curve, though single readings can be large or run the other way; the % refers to the polarisation
IL-2 act – activates IL-2 in a cell-based reporter assay; IL-2 activation reporter assay, cell-based qHTS; stimulated with anti-CD3/CD4/CD28 beads; in transgenic mouse T cells; activation, % (series mostly up to about 46 µM); 0.065% of 360,000 active; in the data active means activation above about 50%; inconclusive means mostly about 30% to 49%
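Readout is EGFP and DsRed signal by fluorescent plate cytometry after 18 h at 37 degrees C. Transgenic mouse T cells (750/well) received compound for 60 min before bead stimulation (anti-CD3, anti-CD4, anti-CD28); memory T cells served as non-tolerant control.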
USP2a inh – inhibitors of human ubiquitin-specific protease USP2a; O75604; USP2 core, Ub-CHOP2 coupled fluorogenic reporter, 485/531; Potency, µM (top dose mostly 38.3 µM), usual class: inhibitors; 0.01% of 330,000 active; AID 463254
Target sequence (O75604 whole entry, looked up): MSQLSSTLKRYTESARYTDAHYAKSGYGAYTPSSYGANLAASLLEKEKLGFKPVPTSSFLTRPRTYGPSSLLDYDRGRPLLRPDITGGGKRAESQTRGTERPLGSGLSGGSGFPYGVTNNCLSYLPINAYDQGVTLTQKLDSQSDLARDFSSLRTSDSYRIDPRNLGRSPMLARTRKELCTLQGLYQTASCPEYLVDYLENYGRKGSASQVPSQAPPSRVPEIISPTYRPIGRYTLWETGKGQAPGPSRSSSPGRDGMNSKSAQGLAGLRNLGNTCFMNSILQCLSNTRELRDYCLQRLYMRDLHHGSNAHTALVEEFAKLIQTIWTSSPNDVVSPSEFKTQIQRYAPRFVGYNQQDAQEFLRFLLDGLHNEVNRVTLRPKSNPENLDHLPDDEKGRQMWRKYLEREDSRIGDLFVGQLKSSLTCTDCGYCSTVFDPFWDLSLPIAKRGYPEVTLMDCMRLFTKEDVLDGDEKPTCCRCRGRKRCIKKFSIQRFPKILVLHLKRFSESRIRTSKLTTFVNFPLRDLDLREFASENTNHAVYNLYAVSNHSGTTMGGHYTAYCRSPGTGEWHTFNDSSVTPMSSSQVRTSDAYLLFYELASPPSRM
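USP2 core (10nM final) preincubated 30min RT with compound in 20mM Tris-HCl pH 8.0, 2mM CaCl2, 2mM beta-mercaptoethanol, 0.05% CHAPS; 25nM Ub-CHOP2 plus 25nM reporter substrate added, fluorescence (Ex485/Em531) read after 60min.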
PKM2 act – PKM2 (human) enzyme activation; P14618; 0.34% of 260,000 active; purified PKM2, Kinase-Glo ATP luminescence, activation; response scale: 0% is enzyme alone, no compound; AID 1631; Potency, µM (doses to about 57.5 µM), usual class: activators; further: nearly all actives have a fitted effect of over 55% in size
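ATP formation by purified human PK-M2, quantified via coupled luciferase luminescence after 1 h at room temperature with 0.1 mM ADP and 0.5 mM PEP final.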
a7 integrin act – integrin-mediated muscular dystrophy alleviation activation; Potency, µM (highest dose often 38.3 µM), most hits filed as activators; alpha7betagal myoblasts, beta-gal FDG fluorescence, 48 h; AID 624291; 0.064% of 350,000 active; further: nearly all actives have a fitted effect of over 60% in size
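Alpha7betagal+/- myoblasts (passage 13) were plated 16-24 hr, then exposed to compounds (1:260 dilution of DMSO stock) for 48 hours at 37C. After MPER lysis, β-galactosidase reporter activity was read as FDG fluorescence (ex 480/em 540) after 30 minutes.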
ClpP mod – qHTS Assay for Activators of ClpP; purified B. subtilis ClpP, FRET peptide cleavage, 20 min; Potency, µM (series often up to 57.5 µM); ATP-dependent Clp protease proteolytic subunit (Bacillus subtilis (strain 168)), P80244; 1.9% of 340,000 active; active means well fitted falling curve with a large enough effect; inconclusive means small, poorly fitted or top-dose-only effect; inactive means no such curve, though single readings can be large or run the other way; further: the source files actives as falling curves though it sought activators and does not explain the sign; nearly all actives have a fitted effect of over 65% in size
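ClpP 10 microg/mL final, pH 8 Tris/KCl buffer with BSA, glycerol, Tween-20; compound pinned in; FRET-FV substrate; RT 20 min; Ex320/Em430; ΔFRET vs ADEP 5.8 microM, DMSO, no enzyme.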
Hits are given with their value; [ ] = another dose, or the depositor's remark. Unless noted, the call rests on the fitted dose curve; in most records, active means well fitted curve in the direction sought with a large enough effect; inconclusive means small, poorly fitted or top-dose-only effect, or another doubt; inactive means no such curve, though single readings can be large; an effect the other way counts as inactive or inconclusive.

Results for CCC(=O)N(CCc1ccccc1C)Cc1cc2ccc(C)cc2[nH]c1=O ?
Pin1 inhibitor: inactive; IL-2 act: inactive; USP2a inh: inactive; PKM2 act: inactive; a7 integrin act: inactive; ClpP mod: inactive

What do the screens show for `CCn1cc(C(=O)NCc2ccccc2)c(=O)c2cc(F)c(N3CCN(C(=O)c4ccco4)CC3)cc21`?
Pin1 inhibitor: inactive; IL-2 act: inactive; USP2a inh: inactive; PKM2 act: inactive; a7 integrin act: inactive; ClpP mod: 14.1µM

Results for COc1ccc2[nH]c(C)c(C(=O)CNc3nccs3)c2c1 ?
ClpP mod: inactive

Results for O=C(Cc1ccccc1)Nc1cccc(-c2nc3ncccc3o2)c1 ?
Pin1 inhibitor: inactive; IL-2 act: inactive; USP2a inh: inactive; PKM2 act: inactive; a7 integrin act: inactive; ClpP mod: 28µM

Results for Cc1cc(=O)oc2cc(OCC(=O)OCC(=O)Nc3ccc4ccccc4c3)ccc12 ?
Pin1 inhibitor: inactive; IL-2 act: inactive; USP2a inh: inactive; PKM2 act: inactive; a7 integrin act: inactive; ClpP mod: inactive

How did Cc1cc(OCC(=O)N(Cc2ccco2)C2CCS(=O)(=O)C2)cc(C)c1Cl (stereo not given) do in these assays?
Pin1 inhibitor: inactive; IL-2 act: inactive; USP2a inh: inactive; PKM2 act: inactive; a7 integrin act: inactive; ClpP mod: 28µM

How did O=S1(=O)NC2CCCCCN2c2ccc(F)cc21 (stereo not given) do in these assays?
Pin1 inhibitor: inactive; IL-2 act: inactive; USP2a inh: inactive; PKM2 act: inactive; a7 integrin act: inactive; ClpP mod: 28µM

What do the screens show for `COc1ccc(-c2ccc(OC)c(C3C4C=CCCC4(C)C(=O)N3Cc3ccccc3)c2)cc1OC` (stereo not given)?
Pin1 inhibitor: inactive

Results for O=C(Nc1nnc(C2=COCCO2)o1)c1cccc(Br)c1 ?
Pin1 inhibitor: inactive; IL-2 act: inactive; USP2a inh: inactive; PKM2 act: inactive; a7 integrin act: inactive; ClpP mod: inactive

What do the screens show for `CCOc1ccccc1-c1nnc2n1N=C(c1ccc(OC)cc1)CS2`?
Pin1 inhibitor: inactive

What do the screens show for `O=C1CCCC2=C1C1(CCOCC1)N=C(Nc1nc3ccccc3o1)N2`?
Pin1 inhibitor: inactive

How did Cc1sc2ncnc(N3CCCCC3)c2c1C do in these assays?
Pin1 inhibitor: inactive; IL-2 act: inactive; USP2a inh: inactive; PKM2 act: inactive; a7 integrin act: inactive; ClpP mod: inactive

Results for CCOC(=O)c1ccc(Nc2nc(-c3cccnc3)nc3ccccc23)cc1 ?
Pin1 inhibitor: inactive; IL-2 act: inactive; USP2a inh: inactive; PKM2 act: inactive; a7 integrin act: inactive; ClpP mod: 28µM

Results for COc1ccc(CNC(C)C2COc3ccccc3O2)c(OC)c1 (stereo not given) ?
Pin1 inhibitor: inactive; IL-2 act: inactive; USP2a inh: inactive; PKM2 act: inactive; a7 integrin act: inactive; ClpP mod: 28µM

What do the screens show for `COc1cc2cc(C(c3nnnn3C(C)(C)C)N3CCC(C)CC3)c(=O)[nH]c2cc1OC` (stereo not given)?
Pin1 inhibitor: inactive; IL-2 act: inactive; USP2a inh: inactive; PKM2 act: inactive; a7 integrin act: inactive; ClpP mod: 12.6µM

What do the screens show for `COc1cc2[nH]c(=O)n(CCC(=O)N3CCc4ccccc4C3)c(=O)c2cc1OC`?
Pin1 inhibitor: inconclusive; IL-2 act: inactive; USP2a inh: inactive; PKM2 act: inactive; a7 integrin act: inactive; ClpP mod: 28µM

Results for Nc1nc(SCC(=O)Nc2ccc(Br)cc2F)n[nH]1 ?
Pin1 inhibitor: inactive; IL-2 act: inactive; USP2a inh: inactive; PKM2 act: 22.4µM; a7 integrin act: inactive; ClpP mod: inactive

How did O=C(Nc1cc(Cl)ccc1O)C1CC(c2c(F)cccc2Cl)=NO1 (stereo not given) do in these assays?
Pin1 inhibitor: inactive; IL-2 act: inactive; USP2a inh: inactive; PKM2 act: inactive; a7 integrin act: inactive; ClpP mod: inactive

What do the screens show for `COCCn1nnnc1CN(Cc1ccco1)Cc1cc2cc3c(cc2[nH]c1=O)OCO3`?
Pin1 inhibitor: inactive; IL-2 act: inactive; USP2a inh: inactive; PKM2 act: inactive; a7 integrin act: inactive; ClpP mod: 28µM

Results for C/C=C\C=C/C(=O)Nc1cccc(C2=NOC3(C2)C[C@H](C(N)=O)N(C(=O)CC)C3)c1 (stereo not given in full) ?
Pin1 inhibitor: inactive; IL-2 act: inactive; USP2a inh: inactive; PKM2 act: 12.6µM; a7 integrin act: inactive; ClpP mod: inactive

How did Clc1ccc(-c2cn3cccnc3n2)cc1Cl do in these assays?
Pin1 inhibitor: inconclusive; IL-2 act: inactive; USP2a inh: inactive; PKM2 act: inactive; a7 integrin act: inactive; ClpP mod: 11µM

Results for Cc1cc(C)n2ncc(C(=O)NCc3ccc(Cl)cc3)c2n1 ?
Pin1 inhibitor: inactive; IL-2 act: inactive; USP2a inh: inactive; PKM2 act: inactive; a7 integrin act: inactive; ClpP mod: inconclusive

How did O=C(CSc1nc2ccc(Cl)cc2[nH]1)NC1CCCc2ccccc21 (stereo not given) do in these assays?
Pin1 inhibitor: inactive; IL-2 act: inactive; USP2a inh: inactive; PKM2 act: inactive; a7 integrin act: inactive

What do the screens show for `COCC(=O)N1CCc2nc(-c3ccccc3)c3c(c2C1)CO[C@@H](C)C3`?
PKM2 act: inactive[11.5 µM]

What do the screens show for `CCCn1c(-c2ccc(F)cc2)nc2c(NCCCCN(C)C)nc(C)nc21`?
PKM2 act: inactive

How did O=C(NCCc1ccccn1)C1CCN(S(=O)(=O)c2ccc(Cl)cc2)CC1 do in these assays?
Pin1 inhibitor: inactive; IL-2 act: inactive; USP2a inh: inactive; PKM2 act: inactive; a7 integrin act: inconclusive; ClpP mod: inactive

How did O=S(=O)(NCc1ccc2c(c1)OCO2)c1ccc2oc3ccccc3c2c1 do in these assays?
Pin1 inhibitor: inactive; IL-2 act: inactive; a7 integrin act: inactive[7.66 µM]; ClpP mod: inactive

Results for CC(=O)N(O)c1ccc(/C=C2\C=Cc3ccccc32)cc1 ?
ClpP mod: inactive

What do the screens show for `CCNC(=O)Cn1c(-c2cccs2)cc2ccccc21`?
Pin1 inhibitor: inactive; ClpP mod: 28µM

How did CN(C)c1ncnc2sc(-c3ccccc3)cc12 do in these assays?
Pin1 inhibitor: inactive; IL-2 act: inactive; USP2a inh: inactive; PKM2 act: inactive; a7 integrin act: inconclusive; ClpP mod: inactive
